From PubChem BioAssay
HP1b binding inh: HTS for Inhibitors of HP1-beta Chromodomain Interactions with Methylated Histone Tails; Potency, µM (titrated, usually from 114 µM), hits mostly inhibitors; 390,000 tested, 0.56% active; AlphaScreen HP1-beta / biotin-H3K9me3 peptide binding; AID 540317, 2011; Chromobox protein homolog 1 (Homo sapiens), P83916; further: nearly all actives have a fitted effect of over 70% in size
Target sequence (P83916 whole entry, looked up): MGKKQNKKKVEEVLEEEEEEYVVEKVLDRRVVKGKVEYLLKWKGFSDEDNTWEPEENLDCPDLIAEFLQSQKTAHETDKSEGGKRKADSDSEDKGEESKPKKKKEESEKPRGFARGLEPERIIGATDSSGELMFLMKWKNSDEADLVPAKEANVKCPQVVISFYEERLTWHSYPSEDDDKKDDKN
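AlphaScreen: HP1-beta (50 nM) preformed 30 min with biotin-H3(1-18)K9me3 peptide (50 nM) in PBS pH 7.4, 0.01% Tween-20. Compound added for 30 min at RT, then streptavidin donor/nickel chelate acceptor beads (10 ug/mL) for 30 min.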
G9a block: qHTS Assay for Inhibitors of Histone Lysine Methyltransferase G9a; Histone-lysine N-methyltransferase EHMT2 (Homo sapiens), Q96KQ7; G9a H3K9 monomethylation, AlphaScreen, 2 h; Potency, µM (titrated, usually from 102 µM), hits mostly inhibitors; 350,000 tested, 8.8% active; further: nearly all actives have a fitted effect of over 75% in size
Target sequence (Q96KQ7 913-1193 limits assumed): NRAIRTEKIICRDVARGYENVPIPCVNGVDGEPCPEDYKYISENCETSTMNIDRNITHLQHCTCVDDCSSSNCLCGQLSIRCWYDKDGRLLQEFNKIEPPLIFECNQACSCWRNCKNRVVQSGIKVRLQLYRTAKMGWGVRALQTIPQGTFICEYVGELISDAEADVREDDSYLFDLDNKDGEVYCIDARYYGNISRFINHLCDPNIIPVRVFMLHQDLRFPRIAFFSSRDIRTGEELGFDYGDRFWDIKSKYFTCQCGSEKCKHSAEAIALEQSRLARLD
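G9a (20 nM) was preincubated 15 min with compound, then reacted 2 h at room temperature with 500 nM biotin-H3K9 peptide and 20 µM SAM. Monomethyl-H3K9 detected by AlphaScreen using anti-H3K9me1 antibody.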
JMJD2A Tudor: qHTS Assay for Inhibitors of JMJD2A-Tudor Domain | AlphaScreen JMJD2A-Tudor / H3K4me3 peptide binding | AID 504339, 2011 | Potency, µM (highest dose often 114 µM), hits mostly inhibitors | Lysine-specific demethylase 4A (Homo sapiens), O75164 | 390,000 tested, 4.4% active; further: nearly all actives have a fitted effect of over 50% in size
Sfp PPTase inh: qHTS Assay for Inhibitors of Bacillus subtilis Sfp phosphopantetheinyl transferase (PPTase) | 4'-phosphopantetheinyl transferase ffp (Bacillus subtilis), Q9F4F7 | Biochemical Sfp PPTase activity, qHTS | Potency, µM, usual class: inhibitors | 310,000 tested, 3.5% active | AID 1490, 2009;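 further: the enzyme is Sfp with the accession as filed and its product quenches rhodamine fluorescence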
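Fluorescence-quenching assay with 15 nM Sfp, 5 uM rhodamine-CoA and 12.5 uM BHQ-2-labelled ybbR peptide in pH 7.6 Hepes/MgCl2 buffer. Enzyme was pre-incubated with compound for 15 min at room temperature. Rate was taken from the 30-min fluorescence change (525/598 nm).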
BAZ2B inh: qHTS Assay for Inhibitors of BAZ2B. 360,000 tested, 4.4% active. Potency, µM (highest dose often 114 µM), most hits filed as inhibitors. AlphaScreen BAZ2B-H3K14Ac peptide displacement. Bromodomain adjacent to zinc finger domain protein 2B (Homo sapiens), Q9UIF8; further: nearly all actives have a fitted effect of over 60% in size
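AlphaScreen displacement: compounds (up to 110uM) incubated 30 min at room temperature with a preformed 50 nM BAZ2B/50 nM biotinylated H3K14Ac peptide complex in PBS pH 7.4 with Tween-20. Donor and acceptor beads at 10 ug/mL final added, 20 min light-protected before reading.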
PLK1 PBD inh: qHTS for Inhibitors of PLK1-PDB (polo-like kinase 1 - polo-box domain): Primary Screen | Serine/threonine-protein kinase PLK1 (Homo sapiens), P53350 | Plk1 PBD binding of FITC phosphopeptide, fluorescence polarization | Potency, µM, hits mostly inhibitors | 360,000 tested, 2.8% active | AID 720504, 2013; further: series mostly up to about 57 µM; nearly all actives have a fitted effect of over 65% in size
A number is an active result; – = inactive; ? = inconclusive; · = not tested or not shown; ! = not active in a repeat; [ ] = remark or other dose. In the library only some 12% were active in any assay of this set; here they are far more common. The call rests on the fitted dose curve; in most records, active means well fitted curve in the direction sought with a large enough effect; inconclusive means small, poorly fitted or top-dose-only effect, or another doubt; inactive means no such curve, though single readings can be large; an effect the other way counts as inactive or inconclusive.

SMILES	HP1b binding inh	G9a block	JMJD2A Tudor	Sfp PPTase inh	BAZ2B inh	PLK1 PBD inh
COc1ccc(N2C(S)=C(C#N)C(=O)NC2c2ccco2)cc1 (stereo unspecified)	–	35.5µM	–	28.2µM	–	?
COC(=O)C1(C(=O)OC)CC2=CC(CC2=O)Cc2ccccc2[C@@H]1C[N+](=O)[O-] (stereo partly specified)	·	·	·	–	·	·
CCc1ccc(CNC(=O)c2ccc3c(c2)nc2n3CCCCC2)cc1	–	–	–	·	–	·
Cc1cccc(NC(=O)C2C3C=CC(C4CC34)C2C(=O)O)c1 (stereo unspecified)	–	?	–	50µM	–	–
COc1ccc(C(=O)CN2C(=O)N(c3cc(C)cc(C)c3)S(=O)(=O)c3ccccc32)cc1	–	–	–	·	–	·
COc1ccc(O[C@H]2C=C[C@@H](c3ccccc3)O[C@H]2CO/N=C2/c3cc(OC)ccc3O[C@@H](c3cccc(OC)c3)[C@H]2O)cc1	·	·	·	–	·	·
Cc1ccc(C)c(N2CCN(C(=O)c3c4c(nc5ccccc35)C(=O)N(C3CCCCC3)C4)CC2)c1	–	–	–	·	–	·
Cc1ccc(C)n1-c1nnc(N2CCC(C(=O)Nc3ccccc3Br)CC2)s1	–	–	–	·	–	·
O=C(Nc1cccc(-c2csc(Nc3ccccc3)n2)c1)c1ccccc1	–	–	–	–	–	–
O=C(NCc1ccco1)c1cc([N+](=O)[O-])ccc1N1CCCCC1	–	?	?	–	?	24µM
CCCCc1nn2c(=O)cc(COC(=O)c3ccc(NC(=O)c4cccc(OC)c4)cc3)nc2s1	–	–	–	·	–	·
CCOc1ccc2nc(SC3CC(=O)N(c4ccc(OC)cc4OC)C3=O)sc2c1 (stereo unspecified)	–	31.6µM	–	–	–	–
O=C(CN(C(=O)CCC(=O)Nc1ccccn1)c1ccc2c(c1)OCO2)NCc1ccc(F)cc1	–	–	–	–	–	–
c1ccc(CCSc2ncnc3nc[nH]c23)cc1	–	–	–	–	–	–
Nc1ccccc1SCC(=O)Nc1ccc2c(c1)OCCO2	–	28.2µM	–	–	–	?
C=CCC(C(=O)NC(C)c1ccccc1)C(=O)NC(C)c1ccccc1 (stereo unspecified)	–	–[0.501 µM]	–	–	–	26.7µM
Cc1sc2ncnc(N3CCC(C(=O)Nc4ccc(S(N)(=O)=O)cc4)CC3)c2c1C	–	?	–	·	–	–
CCOC(=O)C1C(=O)CC(=O)C(C(=O)OCC)C1c1ccc(O)cc1 (stereo unspecified)	·	·	·	·	·	–
COc1ccc(-c2nc3ncccn3c2Nc2ccc3c(c2)OCCO3)cc1	–	–	–	–	–	–
CN(C)c1ccc(/C=C2\C(=N)N3N=C(CC(=O)N4CCCC4)SC3=NC2=O)cc1Br	–	–	–	–	–	–
CCn1c(SCC(=O)Nc2cc(C)on2)nnc1-c1ccc(OC)cc1	–	–	–	–	–	–
CCCCSc1nc2c(cc1C#N)CCC2	–	3.98µM	–	?	–	–
Cc1oc2c(Cl)c(Cl)c(O)c(CN(C)C)c2c1C(=O)c1ccc(Cl)cc1	–	?	?	–	44.7µM	–
O=C(NCc1ccccc1F)c1cccc(NC(=O)N2CCSc3ncccc32)c1	–	–	–	·	–	·
COc1ccc(OC)c(N2Cc3cc(C)c(C)cc3C2)c1	–	13µM	?	–	?	–
SMILES	HP1b binding inh	G9a block	JMJD2A Tudor	Sfp PPTase inh	BAZ2B inh	PLK1 PBD inh
Cc1ccc2oc(=O)c3cc(C(=O)NCCCN4CCN(C)CC4)sc3c2c1	–	–	–	–	–	–
O=C(NCCS(=O)(=O)c1ccc(Cl)cc1)c1ccc(F)cc1	–	–	?	–	–	21µM
CNCCOc1ccccc1C(C)(C)C	–	12.6µM	3.16µM	?	?	–
Cc1ccccc1NCc1ccc([N+](=O)[O-])s1	?	·	?	–	50µM	–
Cc1nnc(SC(C)C(=O)NC2CCCCC2)[nH]c1=O (stereo unspecified)	–	·	?	·	·	26.7µM
C=C(C)Cn1c(-c2ccncc2)n[nH]c1=S	–	14µM	50µM	?	?	–
CCOC(=O)c1c(NC(=O)CN2C(=O)NC(C)(c3ccc(Cl)cc3)C2=O)sc(C(=O)NC)c1C (stereo unspecified)	–	–	–	–	–	–
Cc1c(Cl)cccc1Nc1ncccc1C(=O)O	–	–[12.7 µM]	25.1µM!	–	–	?
O=C1C(Cl)=C(Nc2ccc3cn[nH]c3c2)C(=O)c2ccccc21	15.8µM	–	14.1µM	8.91µM	8.91µM	13.4µM
CCc1ccc(CN(Cc2cn[nH]c2-c2ccc(OC)cc2)C(=O)Nc2ccc(Br)cc2)cc1	–	–	–	·	–	·
COc1ccc(C(=O)NC(=S)NNC(=O)c2cccc(C)c2)cc1	–	·	–	·	·	?
CCOC(=O)CSC1=C(C#N)C(c2ccc(OC)cc2)C2=C(CC(C)(C)CC2=O)N1 (stereo unspecified)	–	–[12.7 µM]	–[11.4 µM]	35µM	–	?
C[C@@H](CN1c2ccccc2Sc2ccccc21)N(C)C	·	?	·	–	·	·
COc1cc(/C=C(/C#N)C(=O)Nc2ccccc2)c(Br)cc1OCc1ccc(C(=O)O)cc1	–	?	?	–	?	23.8µM
CC(C)[C@H](NC(=O)c1ccco1)C(=O)N(C)Cc1c(F)cccc1Cl	–	–	–	–	–	–
Cc1ccc(N(Cc2cc3ccc(C)cc3[nH]c2=O)S(C)(=O)=O)c(C)c1	–	–	–[11.4 µM]	–	–	–
CC(C)(C)OC(=O)[C@H](CCCCN)NC(=O)c1nc[nH]c1C(=O)N[C@@H](CCCCN)C(=O)OC(C)(C)C	–	·	50µM	·	·	?
O=C1/C(=C/c2cccnc2)SC(=S)N1CC1CCCO1 (stereo unspecified)	–	–	–	–	–	–
Clc1cccc(/C=N/N2CCN(Cc3ccccc3)CC2)c1	?	44.7µM	50.1µM	–	39.8µM	–
COc1ccc(-c2cn3c(n2)sc2cc(C(=O)Nc4c(C)cccc4C)ccc23)cc1	–	–	–	·	?	·
CCn1c(Cc2cccn2C)nnc1SCC(=O)c1ccc(C)cc1	–	?	?	–	50µM	–
CC(C)Cn1c(-c2ccc(F)cc2)n[nH]c1=S	?	?	7.9µM	–	–	–
COc1ccc(CC(=O)N[C@@H]2c3ccccc3CC[C@H]2OCc2ccccc2)cc1	–	·	–	·	·	–
CC(C)Cn1c(-c2ccco2)csc1=Nc1cccnc1	–	45µM	–	?	32µM	?
CCn1c(SCC(=O)N/N=C/C=C/c2ccco2)nnc1-c1ccccc1	–	15.8µM	?	–	?	–
CC1CCCC/C1=N\Nc1ccc(S(N)(=O)=O)cc1[N+](=O)[O-] (stereo unspecified)	?	–	?	–	?	–
Cc1cc(C)c2c(N)c(C(=O)N3CCCCCC3)sc2n1	–	?	35.5µM	35.5µM	?	?
Cc1cccc(C)c1NC(=O)COC(=O)Cc1ccsc1	–	–	–	–	–	–
